Data from PubChem BioAssay (Tox21).
Records with an inconclusive call do not appear. Calls of active or inactive are those of the source. Unless noted, the call rests on the fitted dose curve; in most records, active means well fitted curve in the direction sought with a large enough effect in the repeat runs; inconclusive means weak or mixed curves; inactive means no such curve, though single readings can be large; an effect the other way counts as inactive or inconclusive.

Assays:
[1] = qHTS assay to identify small molecule agonists of the peroxisome proliferator-activated receptor delta (PPARd) signaling pathway - cell viability counter screen (AID 743211); further: nearly all actives have a fitted effect of over 55% in size; further: potency means the concentration at half of the fitted maximal effect
In short: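 PPARd-bla HEK293H cells (3000/well) were pre-incubated 5 h at 37 C, then exposed to compound for 17 h at 37 C. After 2 h with LiveBLAzer substrate, CellTiter-Glo was added to the same wells; luminescence read after 30 min at room temperature.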

[2] = molecular target: Peroxisome proliferator-activated receptor delta (Homo sapiens) (UniProt Q03181); test: qHTS assay to identify small molecule agonists of the peroxisome proliferator-activated receptor delta (PPARd) signaling pathway (AID 743212; calls by dose curve; further: potency means the concentration at half of the fitted maximal effect)
Peroxisome proliferator-activated receptor delta (Homo sapiens), sequence (Q03181 whole entry, looked up): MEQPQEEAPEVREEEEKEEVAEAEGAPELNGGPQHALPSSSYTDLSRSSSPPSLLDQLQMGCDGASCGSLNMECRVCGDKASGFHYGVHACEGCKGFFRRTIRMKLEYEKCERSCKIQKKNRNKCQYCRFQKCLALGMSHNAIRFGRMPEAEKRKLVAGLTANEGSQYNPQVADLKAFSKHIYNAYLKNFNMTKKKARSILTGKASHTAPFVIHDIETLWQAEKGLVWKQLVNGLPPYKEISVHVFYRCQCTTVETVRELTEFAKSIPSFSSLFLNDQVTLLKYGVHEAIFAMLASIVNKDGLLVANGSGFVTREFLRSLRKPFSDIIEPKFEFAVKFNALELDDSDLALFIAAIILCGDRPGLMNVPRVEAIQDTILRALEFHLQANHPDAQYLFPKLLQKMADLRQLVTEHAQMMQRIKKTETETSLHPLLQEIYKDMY
In short: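 GeneBLAzer PPARd UAS-bla HEK293H cells (beta-lactamase reporter under UAS control), plated and rested 5 h at 37 C, then exposed to compounds in DMSO at 37 C; LiveBLAzer B/G FRET substrate added, 2 h room temperature, fluorescence read.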

[3] = qHTS assay to identify small molecule antagonists of the peroxisome proliferator-activated receptor delta (PPARd) signaling pathway - cell viability counter screen (AID 743213); further: nearly all actives have a fitted effect of over 50% in size; further: potency means the concentration at half of the fitted maximal effect
In short: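 Viability counter-screen, qHTS format: PPARd-bla HEK293H, L165041 300 nM final, 17 h compound exposure at 37 C, CellTiter-Glo luminescence after 30 min RT.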

[4] = molecular target: Peroxisome proliferator-activated receptor delta (Homo sapiens) (UniProt Q03181); test: qHTS assay to identify small molecule antagonists of the peroxisome proliferator-activated receptor delta (PPARd) signaling pathway (AID 743215; active means well fitted inhibition curve with a large enough effect in the signal ratio in the repeat runs, not every such curve was filed as active; the % refers to the signal ratio;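 further: cells stimulated with agonist L165041 at 300 nM final during compound exposure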; further: potency means the concentration at half of the fitted maximal effect)
In short: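 PPARd-bla HEK293H cells (UAS-bla reporter) preincubated 5 h, then given compound plus 300 nM final L165041 agonist for 17 h at 37 C. Beta-lactamase activity read by LiveBLAzer B/G FRET substrate fluorescence after 2 h at room temperature.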

[5] = molecular target: Bile acid receptor (Homo sapiens) (UniProt Q96RI1); test: qHTS assay to identify small molecule antagonists of the farnesoid-X-receptor (FXR) signaling pathway (AID 743217; active means well fitted inhibition curve with a large enough effect in the signal ratio in the repeat runs, not every such curve was filed as active; the % refers to the signal ratio; further: potency means the concentration at half of the fitted maximal effect)
Bile acid receptor (Homo sapiens), sequence (Q96RI1 whole entry, looked up): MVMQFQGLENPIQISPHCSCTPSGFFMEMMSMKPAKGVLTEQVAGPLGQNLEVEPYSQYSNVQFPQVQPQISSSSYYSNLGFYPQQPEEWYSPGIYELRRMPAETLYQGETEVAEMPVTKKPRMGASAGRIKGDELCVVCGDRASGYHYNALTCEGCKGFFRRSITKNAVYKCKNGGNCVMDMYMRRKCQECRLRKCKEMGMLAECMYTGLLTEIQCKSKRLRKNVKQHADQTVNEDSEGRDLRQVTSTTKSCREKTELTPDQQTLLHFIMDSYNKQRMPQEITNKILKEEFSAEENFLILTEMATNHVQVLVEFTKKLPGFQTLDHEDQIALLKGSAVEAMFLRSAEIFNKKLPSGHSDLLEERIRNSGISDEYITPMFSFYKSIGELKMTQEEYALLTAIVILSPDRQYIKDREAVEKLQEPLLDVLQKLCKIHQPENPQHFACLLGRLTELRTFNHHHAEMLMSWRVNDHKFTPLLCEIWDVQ
In short: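 FXR-UAS-bla HEK 293T cells (beta-lactamase reporter) given compound plus chenodeoxycholic acid (50 uM final), 16 h at 37C. LiveBLAzer B/G FRET substrate added for 2 h at room temperature; fluorescence read.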

[6] = molecular target: Bile acid receptor (Homo sapiens) (UniProt Q96RI1); test: qHTS assay to identify small molecule agonists of the farnesoid-X-receptor (FXR) signaling pathway (AID 743220; active means well fitted activation curve with a large enough effect in the signal ratio in the repeat runs, not every such curve was filed as active; the % refers to the signal ratio)
In short: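 Beta-lactamase reporter under UAS control in GeneBLAzer FXR HEK 293T cells (5000/well) measured with LiveBLAzer FRET substrate after 2 h at room temperature. Compound exposure lasted 16 h at 37C.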

[7] = qHTS assay to identify small molecule antagonists of the farnesoid-X-receptor (FXR) signaling pathway - cell viability counter screen (AID 743221; active means well fitted cell-killing curve with a large enough effect in the repeat runs, not every such curve was filed as active; further: nearly all actives have a fitted effect of over 50% in size)
In short: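 GeneBLAzer FXR-UAS-bla HEK 293T cells, compound plus chenodeoxycholic acid (50 uM final), 16 h at 37 C. CellTiter-Glo added to the same wells after the beta-lactamase read; luminescence read after 30 min at room temperature as viability.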

[8] = molecular target: Vitamin D3 receptor (Homo sapiens) (UniProt P11473); test: qHTS assay to identify small molecule antagonists of the vitamin D receptor (VDR) signaling pathway (AID 743223; active means well fitted inhibition curve with a large enough effect in the signal ratio in the repeat runs, not every such curve was filed as active; the % refers to the signal ratio; further: potency means the concentration at half of the fitted maximal effect)
Vitamin D3 receptor (Homo sapiens), sequence (P11473 whole entry, looked up): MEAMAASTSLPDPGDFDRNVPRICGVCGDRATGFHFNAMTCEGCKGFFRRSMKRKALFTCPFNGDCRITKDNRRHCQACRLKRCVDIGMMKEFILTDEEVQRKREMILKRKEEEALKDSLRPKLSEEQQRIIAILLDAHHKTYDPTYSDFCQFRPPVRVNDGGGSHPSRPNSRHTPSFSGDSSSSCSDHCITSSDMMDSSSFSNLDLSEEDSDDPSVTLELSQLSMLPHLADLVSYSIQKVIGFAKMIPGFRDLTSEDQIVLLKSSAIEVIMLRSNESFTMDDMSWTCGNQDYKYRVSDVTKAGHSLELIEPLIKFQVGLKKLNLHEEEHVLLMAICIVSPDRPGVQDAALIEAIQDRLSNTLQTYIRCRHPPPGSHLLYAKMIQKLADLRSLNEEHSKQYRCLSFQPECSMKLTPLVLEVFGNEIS
In short: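 VDR-bla cells were treated with compound plus 3 nM final 1alpha,25-dihydroxyvitamin D3 for 16 h at 37C. Beta-lactamase reporter read by B/G FRET substrate fluorescence after 2 h at room temperature. qHTS format.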

[9] = molecular target: Vitamin D3 receptor (Homo sapiens) (UniProt P11473); test: qHTS assay to identify small molecule agonists of the vitamin D receptor (VDR) signaling pathway (AID 743222; calls by dose curve)
In short: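 VDR-bla cells plated 4 h at 37 C, then exposed to compounds for 16 h at 37 C. Beta-lactamase reporter activity measured by fluorescence after 2 h room-temperature loading with LiveBLAzer B/G FRET substrate.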

[10] = qHTS assay to identify small molecule agonists of the farnesoid-X-receptor (FXR) signaling pathway - cell viability counter screen (AID 743218); further: nearly all actives have a fitted effect of over 45% in size; further: potency means the concentration at half of the fitted maximal effect
In short: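 FXR-UAS-bla HEK 293T cells exposed to compounds for 16 h at 37C. Cytotoxicity read in the same wells by CellTiter-Glo luminescence after 30 min at room temperature, following the beta-lactamase FRET read.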

Measured: Potency

C=C(C)C(=O)OCCOCCOC(=O)C(=C)C
inactive: [1] | [2] | [3] | [4] | [5] | [6] | [7] | [8]

Cc1ccccc1N=C(N)Nc1ccccc1C
inactive: [1] | [2] | [3] | [4] | [5] | [6] | [7] | [9] | [8]

CC(=O)Oc1ccc([N+](=O)[O-])cc1CCl
inactive: [1] | [2] | [3] | [4] | [5] | [6]

c1ccc2sc(SN(C3CCCCC3)C3CCCCC3)nc2c1
inactive: [1] | [2] | [3] | [4] | [5] | [10] | [6] | [7] | [9] | [8]

CCCCCCCC/C=C\CCCCCCCCCCCC(=O)O
inactive: [1] | [2] | [3] | [4] | [5] | [10] | [6] | [7]

Cc1ccccc1S
inactive: [1] | [2] | [3] | [4] | [5] | [10] | [6] | [7] | [9] | [8]

COc1ccccc1N1CCN(CCCCNC(=O)c2ccc(-c3ccc(C(C)=O)cc3)cc2)CC1
inactive: [1] | [2] | [3] | [4] | [5] | [6] | [7] | [9] | [8]

CC(C)C[C@H](NC(=O)[C@H](CCc1ccccc1)NC(=O)CN1CCOCC1)C(=O)N[C@@H](Cc1ccccc1)C(=O)N[C@@H](CC(C)C)C(=O)[C@@]1(C)CO1
active: [1] 0.237 µM

CN1C(C(=O)Nc2ccccn2)=C(O)c2sccc2S1(=O)=O
inactive: [1] | [2] | [3] | [4] | [10]

CC(=O)OCC[N+](C)(C)C
inactive: [1] | [2] | [3] | [4] | [5] | [10] | [6] | [9] | [8]

CCC1CO1 (stereo unspecified)
inactive: [1] | [2] | [3] | [4] | [5] | [10] | [6] | [7] | [9] | [8]

CC(=O)Nc1ccc(C)cc1C
inactive: [1] | [2] | [3] | [4] | [5] | [10] | [6] | [7] | [9] | [8]

CCCCN(CCCC)C(C(N)=O)c1ccc(OC)cc1 (stereo unspecified)
inactive: [1] | [2] | [3] | [4] | [10] | [7]

O[C@@H]1CO[C@H]2[C@@H]1OC[C@@H]2O
inactive: [1] | [2] | [3] | [4] | [5] | [10] | [6] | [7] | [9] | [8]

Oc1cccc(Nc2ccccc2)c1
inactive: [1] | [2] | [3] | [4] | [5] | [10] | [6] | [7]

O=C1c2ccccc2C(=O)c2c(O)c(O)cc(O)c21
inactive: [1] | [2] | [3] | [4] | [5] | [10] | [6] | [7] | [9] | [8]

CC(C)=CC(=O)C=C(C)C
inactive: [1] | [2] | [3] | [4] | [5] | [6] | [7] | [9] | [8]

COc1ccc(OC(=O)N(CC(=O)O)Cc2ccc(OCCc3nc(-c4ccccc4)oc3C)cc2)cc1
inactive: [1] | [3] | [4] | [5] | [10] | [7] | [8]
active: [2] 8.41 µM

COc1cc(C(=O)NC2CCN(C)CC2)ccc1Nc1ncc2c(n1)N(C1CCCC1)CC(F)(F)C(=O)N2C
active: [1] 11.3 µM | [3] 7.11 µM | [4] 14.2 µM | [5] 22.5 µM | [10] 17.9 µM | [8] 6.34 µM
inactive: [2] | [9]

C=C1C[C@@]23CC[C@H]4[C@@](C)(CCC[C@@]4(C)C(=O)O[C@@H]4O[C@H](CO)[C@@H](O)[C@H](O)[C@H]4O)[C@@H]2CC[C@]1(O[C@@H]1O[C@H](CO)[C@@H](O)[C@H](O[C@@H]2O[C@H](CO)[C@@H](O)[C@H](O)[C@H]2O)[C@H]1O[C@@H]1O[C@H](CO)[C@@H](O)[C@H](O)[C@H]1O)C3
inactive: [1] | [2] | [3] | [4] | [5] | [10] | [6] | [7] | [9] | [8]

Cc1ccc(CO)cc1
inactive: [1] | [2] | [3] | [4] | [5] | [6] | [7] | [9] | [8]

CC1(C)O[C@@H]2C[C@H]3[C@@H]4C[C@H](F)C5=CC(=O)C=C[C@]5(C)[C@H]4[C@@H](O)C[C@]3(C)[C@]2(C(=O)CO)O1
inactive: [1] | [2] | [3] | [4] | [5] | [10] | [6] | [7]

Clc1cc(Cl)nc(Cl)n1
inactive: [1] | [2] | [3] | [4] | [5] | [10] | [6] | [7] | [9] | [8]

FC(F)(F)c1ccccc1Cl
inactive: [1] | [2] | [3] | [4] | [5] | [10] | [6] | [7] | [9] | [8]

O=C(CCc1ccc(O)cc1)c1c(O)cc(O)cc1O
inactive: [1] | [2] | [3] | [4] | [5] | [10] | [6] | [7] | [8]

CC[N+](CC)(CCNC(=O)C(=O)NCC[N+](CC)(CC)Cc1ccccc1Cl)Cc1ccccc1Cl
inactive: [1] | [2] | [3] | [4] | [10]

CC(CCC(=O)O)C(=O)O (stereo unspecified)
inactive: [1] | [2] | [3] | [4] | [5] | [6] | [7]

CC(C)(C)C(=O)C(=O)O
inactive: [1] | [2] | [3] | [4] | [5] | [10] | [6] | [9]

Cc1cc(C)cc(N)c1
inactive: [1] | [2] | [3] | [4] | [5] | [10] | [6] | [7] | [9] | [8]

O=C1NC(=O)c2cc([N+](=O)[O-])ccc21
inactive: [1] | [2] | [3] | [4] | [10] | [7]

C(=C\c1ccccc1)/c1ccccc1
inactive: [1] | [2] | [3] | [4] | [5] | [6] | [7] | [9] | [8]

C1COC1
inactive: [1] | [2] | [3] | [4] | [5] | [10] | [6] | [7] | [9] | [8]

CCCCCCCCOc1ccc(C(=O)O)cc1
inactive: [1] | [3] | [4] | [5] | [10] | [7] | [8]
active: [2] 7.67 µM

C=C1c2cccc(O)c2C(O)=C2C(=O)[C@]3(O)C(O)=C(C(N)=O)C(=O)[C@@H](N(C)C)[C@@H]3[C@@H](O)[C@H]12
inactive: [1] | [2] | [3] | [4] | [5] | [6] | [7] | [9]

Cc1cc(C)c(N)cc1C
inactive: [1] | [2] | [3] | [4] | [5] | [10] | [6] | [7] | [9] | [8]

CCOC(=O)c1ccc(I)cc1
inactive: [1] | [2] | [3] | [4] | [5] | [10] | [6] | [7] | [9] | [8]

CC(C)=CCC/C(C)=C/CC/C(C)=C/CCC(=O)OC/C=C(\C)CCC=C(C)C
inactive: [1] | [2] | [3] | [4] | [10] | [7]

CC1CC(C)C(=O)C1=O (stereo unspecified)
inactive: [1] | [2] | [3] | [4] | [10] | [7]

O=C(O)CCCCCCCCCCCBr
inactive: [1] | [2] | [3] | [4] | [10] | [7]

CC(=O)c1cc2ccccc2s1
inactive: [1] | [2] | [3] | [5] | [10] | [6] | [7] | [8]

CCOC(=O)/C=C/C(=O)OCC
inactive: [1] | [2] | [3] | [4] | [10] | [7] | [9] | [8]

CCc1ccccc1
inactive: [1] | [2] | [3] | [4] | [10] | [7] | [9] | [8]

CCCCCCCCN
inactive: [1] | [2] | [3] | [4] | [10] | [7] | [9] | [8]

CC(CO)CO
inactive: [1] | [2] | [3] | [4] | [9]

Cc1ccc2c(Br)cc(Br)c(O)c2n1
inactive: [1] | [2] | [3] | [10] | [7] | [9] | [8]

CN1CC(=O)N2[C@H](c3ccc4c(c3)OCO4)c3[nH]c4ccccc4c3C[C@@H]2C1=O
inactive: [1] | [2] | [3] | [4] | [7] | [9] | [8]

COc1ncnc(NS(=O)(=O)c2ccc(N)cc2)c1OC
inactive: [1] | [2] | [3] | [4] | [10] | [7] | [9]

CC(=O)c1ccc([N+](=O)[O-])cc1
inactive: [1] | [2] | [3] | [4] | [10] | [7] | [9] | [8]

CC[C@]1(O)C[C@H]2CN(CCc3c([nH]c4ccccc34)[C@@](C(=O)OC)(c3cc4c(cc3OC)N(C=O)[C@H]3[C@@](O)(C(=O)OC)[C@H](OC(C)=O)[C@]5(CC)C=CCN6CC[C@]43[C@@H]65)C2)C1
inactive: [1] | [2] | [3] | [4] | [7]

O=C1Cc2cc(Cl)ccc2N1
inactive: [1] | [2] | [3] | [4] | [10] | [7] | [9] | [8]

CCOC(=O)c1ccc(OCCN2C[C@H](O)[C@@H](O)[C@H](O)[C@H]2CO)cc1
inactive: [1] | [2] | [3] | [4] | [10] | [7] | [9] | [8]
